Results reported in PubChem BioAssay (NCATS).
Records with an inconclusive call do not appear. The source made the active and inactive calls. Unless noted, calls follow the shape of the dose curve; as a rule, active = well fitted curve in the direction sought with a large enough effect; inconclusive = small, poorly fitted or top-dose-only effect, or another doubt; inactive = no such curve, though single readings can be large; an effect the other way counts as inactive or inconclusive.

Legend:
[1] = Validation of Assay for Modulators of Lamin A Splicing (AID 1459; active = well fitted curve in the direction sought with a large enough effect in the signal ratio; the % refers to the signal ratio;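 also: cells exposed to compound for two days before reading; ratio rise marks activators and ratio drop marks inhibitors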)
Outline: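 S3 HeLa stably expressing lamin A-EGFP splicing minigene and DsRed2, 600 cells/well in Opti-MEM with 2% FBS, treated 48 h at 37C; laser-scanning cytometry gives GFP/RFP total intensity ratio; ancitabine positive control, 0.5% DMSO vehicle.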

[2] = molecular target: DNA repair nuclease/redox regulator APEX1 (Homo sapiens) (UniProt P27695); assay: qHTS Validation Assay for Inhibitors of the Human Apurinic/apyrimidinic Endonuclease 1 (APE1) (AID 1705;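 also: TAMRA fluorescence gain over two minutes as APE1 cuts a quenched THF abasic duplex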)
Sequence of DNA repair nuclease/redox regulator APEX1 (Homo sapiens) (P27695 whole entry, looked up): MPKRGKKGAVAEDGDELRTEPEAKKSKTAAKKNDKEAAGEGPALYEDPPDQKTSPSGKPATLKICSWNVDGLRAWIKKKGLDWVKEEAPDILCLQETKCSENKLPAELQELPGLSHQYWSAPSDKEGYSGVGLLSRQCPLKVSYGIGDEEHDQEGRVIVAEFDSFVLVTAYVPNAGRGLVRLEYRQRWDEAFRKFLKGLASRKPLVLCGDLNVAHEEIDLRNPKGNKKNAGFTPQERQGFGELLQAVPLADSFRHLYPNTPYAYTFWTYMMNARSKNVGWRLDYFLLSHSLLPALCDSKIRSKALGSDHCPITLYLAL
Outline: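 Fluorogenic double-stranded THF abasic-site substrate (5'-TAMRA/3'-BHQ-2), 50 nM final. Enzyme preincubated with compound 15 min at room temperature, then substrate added. Kinetic fluorescence (ex 525/em 598 nm) read three times at 60 s intervals; activity taken as third-minus-first read difference.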

[3] = Counterscreen for APE1 Inhibitors: Fluorescent Dye Displacement Validation Assay (AID 1707)
Outline: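 Endpoint fluorescence read at 480 nm excitation / 540 nm emission; DNA-binding compounds lower signal by displacing 250 nM Thiazole Orange from 50 nM dsDNA containing a tetrahydrofuran abasic site, Tris-HCl pH7.5 buffer with NaCl and MgCl2.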

[4] = molecular target: Endonuclease 4 (Escherichia coli (strain K12)) (UniProt P0A6C1); assay: Counterscreen for APE1 Inhibitors: qHTS Validation Assay for Inhibitors of Endonuclease IV (AID 1708)
Outline: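 The reaction buffer contained 50 mM Tris-HCl pH 7.5, 50 mM NaCl, 2 mM MgCl2, 1 mM DTT and 0.01% Tween-20. Incision of a 50 nM fluorophore/quencher THF substrate by 2 nM enzyme was measured kinetically.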

[5] = qHTS for differential inhibitors of proliferation of Plasmodium falciparum line 7G8 (AID 1815);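 also: parasite growth measured after three days of incubation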
[6] = qHTS for differential inhibitors of proliferation of Plasmodium falciparum line GB4 (AID 1816);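 also: parasite growth measured after 72 h incubation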
[7] = qHTS for differential inhibitors of proliferation of Plasmodium falciparum line 3D7 (AID 1876);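 also: parasite growth measured after three days of culture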
[8] = qHTS for differential inhibitors of proliferation of Plasmodium falciparum line D10 (AID 1877);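 also: parasites grown with compound for 72 h before DNA staining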
[9] = qHTS for differential inhibitors of proliferation of Plasmodium falciparum line Dd2 (AID 1882);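 also: compound exposure of 72 h on infected erythrocytes; nearly all actives have a fitted effect of over 65% in size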
Outline: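 RBC culture, 0.3% parasitemia / 2.5% Hct final; cpd added by pin tool in DMSO; 72 h, 37 C, 5% CO2; lysis buffer + SYBR Green I, o/n RT dark; FI 485/535; norm. to artemisinin 0.29 uM and DMSO.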

[10] = qHTS for differential inhibitors of proliferation of Plasmodium falciparum line W2 (AID 1883);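 also: parasites grown with compound for 72 h before lysis and staining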
[11] = qHTS for differential inhibitors of proliferation of Plasmodium falciparum line HB3 (AID 1886);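 also: parasites grown with compound for 72 h before SYBR Green readout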
[12] = molecular target: Ferritin light chain (Equus caballus) (UniProt P02791); assay: qHTS Validation Assay for Identification of Novel General Anesthetics (AID 2323)
Sequence of Ferritin light chain (Equus caballus) (P02791 2-175 limits assumed): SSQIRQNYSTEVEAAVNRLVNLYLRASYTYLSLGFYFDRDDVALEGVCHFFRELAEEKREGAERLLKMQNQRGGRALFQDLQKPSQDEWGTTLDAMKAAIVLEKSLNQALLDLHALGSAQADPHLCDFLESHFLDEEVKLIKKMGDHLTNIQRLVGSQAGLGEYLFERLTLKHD
Outline: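 Horse-spleen apoferritin (10 uM) in PBS with 50% saturated 1-aminoanthracene; compounds pin-transferred, 10 min at room temperature. Fluorescence read at 380/535 nm, normalized to free 1-AMA and 1-AMA/apoferritin values; four-parameter Hill fit.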

[13] = molecular target: ATP-dependent DNA helicase Q1 (Homo sapiens) (UniProt P46063); assay: qHTS Validation Assay for Inhibitors of RecQ-Like Dna Helicase 1 (RECQ1) (AID 2353)
Sequence of ATP-dependent DNA helicase Q1 (Homo sapiens) (P46063 whole entry, looked up): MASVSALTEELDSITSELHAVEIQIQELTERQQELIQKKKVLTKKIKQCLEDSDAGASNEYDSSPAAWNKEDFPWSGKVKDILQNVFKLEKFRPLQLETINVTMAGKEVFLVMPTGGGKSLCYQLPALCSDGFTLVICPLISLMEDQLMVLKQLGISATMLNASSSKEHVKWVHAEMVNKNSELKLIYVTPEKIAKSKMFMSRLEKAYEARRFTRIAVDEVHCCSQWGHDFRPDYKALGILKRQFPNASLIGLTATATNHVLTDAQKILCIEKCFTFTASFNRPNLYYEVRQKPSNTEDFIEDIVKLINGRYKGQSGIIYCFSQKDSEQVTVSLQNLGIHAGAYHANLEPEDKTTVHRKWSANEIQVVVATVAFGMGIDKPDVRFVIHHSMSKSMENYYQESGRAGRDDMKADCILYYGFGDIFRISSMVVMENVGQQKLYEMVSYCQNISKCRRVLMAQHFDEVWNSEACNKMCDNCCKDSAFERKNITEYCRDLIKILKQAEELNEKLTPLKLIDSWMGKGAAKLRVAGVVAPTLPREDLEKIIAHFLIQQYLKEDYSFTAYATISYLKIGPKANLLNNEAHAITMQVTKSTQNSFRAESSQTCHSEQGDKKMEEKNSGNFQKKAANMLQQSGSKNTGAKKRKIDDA
Outline: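 RECQ1T1 50 nM; forked duplex (20 bp + 30-nt ss tails) 200 nM, ATP 2 mM final; pH 8.0, 2 mM MgCl2, 2.5 ug/ml poly(dI-dC); 15 min compound preincubation; discontinuous kinetic read over 2 h at RT.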

[14] = Validation screen for small molecules that induce DNA re-replication in MCF 10A normal breast cells (AID 463097); also: nearly all actives have a fitted effect of over 60% in size
Outline: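 MCF 10A cells exposed to compound 48 hr at 37 C, 5% CO2, then Hoechst-stained 40 min. Laser-scanning imaging of nuclear DNA content (405 nm ex, 500-530 nm em); re-replication scored as rise in nuclei with elevated fluorescence intensity.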

[15] = Cytometric Cell-Based qHTS for Inhibitors of the mTORC1 Signaling Pathway in MEF (Tsc2-/-, p53-/-) Cells (AID 2660);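 also: Tsc2 and p53 null MEFs carrying empty vector with compound for 24 h; percent of cells above a phospho-rpS6 to PI ratio cutoff in each well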
Outline: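 Cells are plated, treated with compound for 24 hrs at 37 degree Celsius, then fixed, blocked and immunostained for phospho-rpS6 Ser235/236. Propidium iodide counterstain follows. Per-well % positive cells is derived from the PI-normalized phospho-S6 signal.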

[16] = High Content Imaging Cell-Based qHTS for Inhibitors of the mTORC1 Signaling Pathway in MEF (Tsc2-/-, p53-/-) Cells (AID 2666); details: at 38.3 µM (top of the series);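 also: percent of cells scored positive for phospho-rpS6 Ser235/236 immunostaining by imaging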
Outline: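 Tsc2-/-, p53-/- MEFs (empty-vector stable) grown in DMEM + 10% FBS were exposed to compounds for 24 hrs at 37 degree Celsius, fixed, and stained with Alexa-488 anti-phospho-rpS6 Ser235/236 plus Hoechst. Imaging gave the percentage of positive cells per well.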

[17] = High Content Imaging Cell-Based qHTS for Inhibitors of the mTORC1 Signaling Pathway in MEF Cells (AID 2667);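 also: Tsc2-/- p53-/- MEFs stably re-expressing wild-type Tsc2 exposed 24 h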
Outline: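 Tsc2-/-, p53-/- MEFs stably re-expressing WT Tsc2, grown in DMEM + 10% FBS, were treated with compounds for 24 hrs at 37 degree Celsius, fixed, and stained with Alexa-488 phospho-rpS6 Ser235/236 antibody plus Hoechst; results given as % positive cells.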

[18] = Cytometry Cell-Based qHTS for Inhibitors of the mTORC1 Signaling Pathway in MEF cells (AID 2668);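 also: Tsc2-/- p53-/- mouse embryonic fibroblasts stably re-expressing wild-type Tsc2; percent cells positive for phospho-rpS6 Ser235/236 relative to propidium iodide stain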
Outline: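 MEFs (Tsc2-/-, p53-/- stably expressing WT Tsc2) treated 24 h at 37 degree Celsius, fixed, stained with Alexa-488 anti-phospho-rpS6 Ser235/236 and propidium iodide; Acumen laser scanning. Reported as % positive cells, phospho-S6 normalized to PI.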

[19] = molecular target: Ubiquitin carboxyl-terminal hydrolase 2 (Homo sapiens) (UniProt O75604); assay: qHTS Validation Assay for Inhibitors of Ubiquitin-specific Protease USP2a Using CHOP2 as the Reporter (AID 463106)
Sequence of Ubiquitin carboxyl-terminal hydrolase 2 (Homo sapiens) (O75604 whole entry, looked up): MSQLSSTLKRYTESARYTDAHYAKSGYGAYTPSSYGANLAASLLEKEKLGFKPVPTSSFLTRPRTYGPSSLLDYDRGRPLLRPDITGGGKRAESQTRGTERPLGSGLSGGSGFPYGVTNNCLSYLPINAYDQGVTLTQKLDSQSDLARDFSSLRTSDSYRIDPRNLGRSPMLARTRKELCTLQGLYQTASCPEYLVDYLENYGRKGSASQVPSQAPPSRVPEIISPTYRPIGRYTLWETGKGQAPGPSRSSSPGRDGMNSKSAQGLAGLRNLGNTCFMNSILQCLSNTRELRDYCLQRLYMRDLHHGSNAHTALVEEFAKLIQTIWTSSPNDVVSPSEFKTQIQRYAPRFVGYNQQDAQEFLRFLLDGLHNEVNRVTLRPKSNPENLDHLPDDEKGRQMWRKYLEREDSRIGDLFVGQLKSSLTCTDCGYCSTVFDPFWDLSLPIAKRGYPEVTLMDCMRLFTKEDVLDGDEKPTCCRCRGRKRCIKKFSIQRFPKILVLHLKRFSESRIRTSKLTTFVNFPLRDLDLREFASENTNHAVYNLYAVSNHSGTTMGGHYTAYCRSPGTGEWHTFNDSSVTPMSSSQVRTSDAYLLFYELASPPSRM
Outline: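 Readout was coupled fluorescence (Ex 485/Em 531 nm), read 60 min after adding 25 nM final Ub-CHOP2 and 25 nM reporter substrate. Beforehand, 10 nM final USP2 core had 30 min at RT with compound in pH 8.0 buffer. Curves were fitted after normalization to NEM and flagged for artifacts using time-zero reads.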

Measured: outcome

CCNC(=O)[C@H]1O[C@@H](n2cnc3c(N)nc(NCCc4ccc(CCC(=O)O)cc4)nc32)[C@H](O)[C@H]1O
not listed: [15] | [16] | [17] | [18] | [19]
inactive: all other assays above

C[C@H]1O[C@@H](n2cc(F)c(=O)[nH]c2=O)[C@H](O)[C@H]1O
inactive: [15] | [16] | [17] | [18] | [19]

C=CCc1cccc(C=NNC(=O)CN2CCN(Cc3ccccc3)CC2)c1O
inactive: [15] | [16] | [17] | [19]
